Where “and” joins values, the source holds several entries; their conditions need not be identical. Identical values can stand only once. Screen size: about 5,500 compounds; about 2,000 (36%) were called active. Inconclusive results (about 18%) are left out. This is one part of the list. Values without a mark were called inactive. Rule as the data show it: active = normalized growth mostly below about 0.91 (no sharp cut-off); inconclusive = no clear call, values can overlap the other calls; inactive = mostly above about 0.92.
Assay: chemical genetic growth profiling, strain panel (AID 1159580);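 also: tested at 20 µM; growth read once vehicle control cultures reached saturation at 30 °C; 1 = growth at the plate median or of vehicle wells; lower values mean less growth of the strain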
Conditions: S. cerevisiae deletion strains, growth OD

Which normalized growth (locus YAL013W, strain DEP1, hits give low values) does the source give for CCC(C)(C)C(=O)O[C@H]1C[C@@H](C)C=C2C=C[C@H](C)[C@H](CC[C@@H]3C[C@@H](O)CC(=O)O3)[C@H]21 here?
Its normalized growth is 0.99.

And the normalized growth (locus YAL021C, strain ccr4, hits give low values)?
The normalized growth was 0.703 (active).

And the normalized growth (locus YAL026C, strain drs2, hits give low values)?
Its normalized growth is 0.828 (active).

What about the normalized growth (locus YAL030W, strain snc1, hits give low values) of the same compound?
The normalized growth was 1.01.

And the normalized growth (locus YBL061C, strain skt5, hits give low values)?
Its normalized growth is 0.855 (active).

And the normalized growth (locus YBR009C, strain hhf1, hits give low values)?
Its normalized growth is 0.912.

And the normalized growth (locus YBR021W, strain FUR4, hits give low values)?
Its normalized growth is 0.861.

And the normalized growth (locus YBR023C, strain chs3, hits give low values)?
The normalized growth was 0.841 (active).

And the normalized growth (locus YBR171W, strain sec66, hits give low values)?
The normalized growth was 0.998.

What about the normalized growth (locus YBR229C, strain ROT2, hits give low values) of the same compound?
Its normalized growth is 1.01.

And the normalized growth (locus YBR231C, strain swc5, hits give low values)?
The normalized growth was 0.776 (active).

What about the normalized growth (locus YBR279W, strain paf1, hits give low values) of the same compound?
Its normalized growth is 0.851 (active).

And the normalized growth (locus YCL011C, strain gbp2, hits give low values)?
Its normalized growth is 0.944.

What about the normalized growth (locus YCL016C, strain dcc1, hits give low values) of the same compound?
Its normalized growth is 0.909 (active).

And the normalized growth (locus YCL029C, strain bik1, hits give low values)?
Its normalized growth is 1.04.

What about the normalized growth (locus YCL061C, strain MRC1, hits give low values) of the same compound?
The normalized growth was 1.01.

And the normalized growth (locus YCL069W, strain vba3, hits give low values)?
Its normalized growth is 0.955.

What about the normalized growth (locus YCR088W, strain abp1, hits give low values) of the same compound?
The normalized growth was 1.02.

And the normalized growth (locus YDL005C, strain med2, hits give low values)?
The normalized growth was 1.02.

What about the normalized growth (locus YDL035C, strain GPR1, hits give low values) of the same compound?
Its normalized growth is 0.97.

And the normalized growth (locus YDL040C, strain nat1, hits give low values)?
The normalized growth was 0.997.

What about the normalized growth (locus YDL074C, strain BRE1, hits give low values) of the same compound?
Its normalized growth is 0.866.

What about the normalized growth (locus YDL101C, strain DUN1, hits give low values) of the same compound?
Its normalized growth is 0.98.

And the normalized growth (locus YDL134C, strain PPH21, hits give low values)?
The normalized growth was 1.01.

And the normalized growth (locus YDL185W, strain tfp1, hits give low values)?
The normalized growth was 0.955.

And the normalized growth (locus YDL192W, strain arf1, hits give low values)?
The normalized growth was 1.02.

What about the normalized growth (locus YDR001C, strain nth1, hits give low values) of the same compound?
The normalized growth was 1.02.

What about the normalized growth (locus YDR069C, strain doa4, hits give low values) of the same compound?
The normalized growth was 1.

And the normalized growth (locus YDR101C, strain arx1, hits give low values)?
Its normalized growth is 1.04.

What about the normalized growth (locus YDR137W, strain rgp1, hits give low values) of the same compound?
Its normalized growth is 1.35 [resistant] (active).

What about the normalized growth (locus YDR150W, strain NUM1, hits give low values) of the same compound?
The normalized growth was 1.01.

What about the normalized growth (locus YDR159W, strain sac3, hits give low values) of the same compound?
The normalized growth was 0.93.

What about the normalized growth (locus YDR162C, strain NBP2, hits give low values) of the same compound?
The normalized growth was 0.937.

And the normalized growth (locus YDR195W, strain ref2)?
The normalized growth was 1.01.

And the normalized growth (locus YDR297W, strain sur2, hits give low values)?
The normalized growth was 0.999.

And the normalized growth (locus YDR318W, strain mcm21, hits give low values)?
Its normalized growth is 1.

And the normalized growth (locus YDR334W, strain swr1, hits give low values)?
The normalized growth was 0.941.

What about the normalized growth (locus YDR335W, strain msn5, hits give low values) of the same compound?
Its normalized growth is 0.979.

And the normalized growth (locus YDR388W, hits give low values)?
The normalized growth was 1.02.

What about the normalized growth (locus YDR392W, strain spt3, hits give low values) of the same compound?
Its normalized growth is 0.528 (active).

What about the normalized growth (locus YDR502C, strain sam2, hits give low values) of the same compound?
The normalized growth was 1.02.

And the normalized growth (locus YEL003W, strain gim4, hits give low values)?
The normalized growth was 0.973.

What about the normalized growth (locus YEL037C, strain rad23, hits give low values) of the same compound?
Its normalized growth is 1.

And the normalized growth (locus YEL061C, strain CIN8 (second series), hits give low values)?
The normalized growth was 0.988.

What about the normalized growth (locus YEL061C, strain CIN8, hits give low values) of the same compound?
Its normalized growth is 0.995.

What about the normalized growth (locus YER015W, strain faa2, hits give low values) of the same compound?
The normalized growth was 0.842 (active).

What about the normalized growth (locus YER016W, strain bim1, hits give low values) of the same compound?
Its normalized growth is 0.953.

And the normalized growth (locus YER110C, hits give low values)?
Its normalized growth is 1.04.

What about the normalized growth (locus YER111C, strain swi4, hits give low values) of the same compound?
The normalized growth was 1.01.

What about the normalized growth (locus YER155C, strain BEM2 (second series), hits give low values) of the same compound?
The normalized growth was 1.

And the normalized growth (locus YER155C, strain BEM2, hits give low values)?
Its normalized growth is 0.996.

What about the normalized growth (locus YER167W, strain BCK2, hits give low values) of the same compound?
The normalized growth was 0.982.

What about the normalized growth (locus YFR010W, strain ubp6, hits give low values) of the same compound?
The normalized growth was 0.973.

What about the normalized growth (locus YGL078C, strain dbp3, hits give low values) of the same compound?
The normalized growth was 1.03.

What about the normalized growth (locus YGL086W, strain mad1, hits give low values) of the same compound?
The normalized growth was 0.991.

And the normalized growth (locus YGL167C, strain pmr1, hits give low values)?
The normalized growth was 1.01.

And the normalized growth (locus YGL173C, strain kem1, hits give low values)?
Its normalized growth is 0.997.

And the normalized growth (locus YGL227W, strain vid30, hits give low values)?
Its normalized growth is 1.02.

What about the normalized growth (locus YGL240W, strain doc1, hits give low values) of the same compound?
Its normalized growth is 1.03.

And the normalized growth (locus YGL248W, strain PDE1, hits give low values)?
The normalized growth was 1.01.

And the normalized growth (locus YGL253W, strain hxk2, hits give low values)?
The normalized growth was 0.787 (active).

What about the normalized growth (locus YGR078C, strain PAC10, hits give low values) of the same compound?
Its normalized growth is 0.966.

What about the normalized growth (locus YGR135W, strain pre9, hits give low values) of the same compound?
Its normalized growth is 1.01.

And the normalized growth (locus YGR229C, strain SMI1, hits give low values)?
The normalized growth was 0.783 (active).

And the normalized growth (locus YGR252W, strain gcn5, hits give low values)?
The normalized growth was 0.983.

What about the normalized growth (locus YHR013C, strain ard1, hits give low values) of the same compound?
The normalized growth was 0.912.

What about the normalized growth (locus YHR027C, strain rpn1, hits give low values) of the same compound?
Its normalized growth is 0.875 (active).

And the normalized growth (locus YHR030C, strain SLT2, hits give low values)?
The normalized growth was 1.02 and 0.921.

What about the normalized growth (locus YHR079C, strain IRE1 (second series), hits give low values) of the same compound?
The normalized growth was 1.03.

What about the normalized growth (locus YHR079C, strain IRE1, hits give low values) of the same compound?
Its normalized growth is 0.948.

And the normalized growth (locus YHR094C, strain hxt1, hits give low values)?
Its normalized growth is 1.03.

What about the normalized growth (locus YHR129C, strain ARP1, hits give low values) of the same compound?
Its normalized growth is 1.02.

And the normalized growth (locus YHR142W, strain chs7, hits give low values)?
Its normalized growth is 0.79 (active).

What about the normalized growth (locus YHR200W, strain rpn10, hits give low values) of the same compound?
Its normalized growth is 1.03.

What about the normalized growth (locus YIL066C, strain RNR3, hits give low values) of the same compound?
The normalized growth was 0.992.

And the normalized growth (locus YIL073C, strain SPO22, hits give low values)?
The normalized growth was 0.902.

And the normalized growth (locus YIL125W, strain kgd1, hits give low values)?
Its normalized growth is 1.04.

And the normalized growth (locus YIR030C, strain dcg1, hits give low values)?
The normalized growth was 1.05.

And the normalized growth (locus YJL092W, strain hpr5, hits give low values)?
Its normalized growth is 1.01.

And the normalized growth (locus YJL095W, strain BCK1 (second series), hits give low values)?
Its normalized growth is 0.951.

What about the normalized growth (locus YJL095W, strain BCK1, hits give low values) of the same compound?
The normalized growth was 0.893 and 0.915.

What about the normalized growth (locus YJL115W, strain asf1, hits give low values) of the same compound?
Its normalized growth is 1.02.

What about the normalized growth (locus YJL129C, strain trk1, hits give low values) of the same compound?
The normalized growth was 0.934.

And the normalized growth (locus YJL134W, strain LCB3, hits give low values)?
The normalized growth was 1.01.

What about the normalized growth (locus YJL154C, strain vps35, hits give low values) of the same compound?
The normalized growth was 1.01.

And the normalized growth (locus YJL164C, strain tpk1, hits give low values)?
The normalized growth was 0.919.

What about the normalized growth (locus YJL166W, strain qcr8, hits give low values) of the same compound?
The normalized growth was 0.955.

And the normalized growth (locus YJL168C, strain set2, hits give low values)?
The normalized growth was 1.02.

What about the normalized growth (locus YJL187C, strain SWE1 (second series), hits give low values) of the same compound?
Its normalized growth is 0.995.

And the normalized growth (locus YJL187C, strain SWE1, hits give low values)?
The normalized growth was 0.976.

And the normalized growth (locus YJR043C, strain POL32, hits give low values)?
Its normalized growth is 1.01.

What about the normalized growth (locus YJR066W, strain TOR1, hits give low values) of the same compound?
The normalized growth was 0.84.

— PubChem BioAssay AID1159580 (chemical genetic matrix, 2015)
